According to PubChem BioAssay AID493034 (The Scripps Research Institute Molecular Screening Center, 2011):
In all, about 2,400 compounds went through this assay and about 2,200 (92%) were called active. The set was probably picked from earlier hits. The list shows a part of the results. A number with no mark means an inactive call.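 The calls were made as follows: active = mean inhibition over triplicate runs exceeds the cutoff derived for the earlier primary screen (cut at about 25% in these data); inactive = the rest.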

molecular target: Platelet-activating factor acetylhydrolase IB subunit alpha2 (Homo sapiens) (UniProt P68402); assay: inhibition of human PAFAH1B2 catalytic subunit – biochemical, fluorescence polarization, FP-rhodamine probe, triplicate, confirmation (AID 493034); details: recombinant PAFAH1B2, FP-rhodamine probe fluorescence polarization; at 3.39 µM; active compounds read high;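 also: 0% = enzyme with DMSO and 100% = wells lacking PAFAH1B2 protein; inhibitors lower polarization by leaving the probe unbound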
Sequence (P68402 whole entry, looked up): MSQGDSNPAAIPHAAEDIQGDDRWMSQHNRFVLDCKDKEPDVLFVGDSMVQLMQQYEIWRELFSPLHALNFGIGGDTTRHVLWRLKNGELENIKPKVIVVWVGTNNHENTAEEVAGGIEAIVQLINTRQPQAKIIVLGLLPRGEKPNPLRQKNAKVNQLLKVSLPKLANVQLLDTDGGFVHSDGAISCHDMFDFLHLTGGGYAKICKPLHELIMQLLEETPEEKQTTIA

| SMILES | inhibition |
| --- | --- |
| Cn1c(=S)[nH]c2sc3c(c2c1=O)CCC(C(C)(C)C)C3 (stereo not drawn) | 41.1% (active) |
| Cc1ccc(S(=O)(=O)n2ccc3c(OCCOCCSCC(NC(=O)OC(C)(C)C)C(=O)O)cccc32)cc1 (stereo not drawn) | 85.8% (active) |
| Cc1ccc(S(=O)(=O)N2CCCCC2)cc1C(=O)OCC(=O)N1c2ccccc2NC(=O)C1(C)C | 23.6% |
| Cc1nc(SCCC(=O)O)c2cc(-c3ccccc3)sc2n1 | 33.6% (active) |
| O=C(O)c1cc(NS(=O)(=O)c2ccc3ccccc3c2)ccc1O | 35.9% (active) |
| Cc1nn(-c2ccccc2)c2c1CC(=O)Nc1ccccc1-2 | 23.1% |
| Cc1nc(-c2cccc(S(=O)(=O)N3CCC(C)CC3)c2)cs1 | 23.7% |
| O=C(O)c1sccc1SCc1ccc(Cl)cc1Cl | 22.4% |
| O=C(O)CC/C(=C\c1ccc(N2CCCC2)c([N+](=O)[O-])c1)c1nc2ccccc2s1 | 84.2% (active) |
| CCc1cccc(Nc2cnn(C34C[C@@H]5C[C@@H](CC(CC(=O)O)(C5)C3)C4)c(=O)c2Cl)c1 | 20.4% |
| CCN1C(=O)N/C(=C/c2cc(C)n(Cc3ccccc3)c2C)C1=O | 77.5% (active) |
| CC(C)c1ccc(C(C)NCCS(=O)(=O)c2ccc(Cl)cc2)cc1 (stereo not drawn) | 18.1% |
| N#C/C(=C/c1cn[nH]c1-c1ccc(Br)cc1)C(=O)O | 20.3% |
| O=C(O)CC/C(=C\c1ccc(N2CCOCC2)c([N+](=O)[O-])c1)c1nc2ccccc2s1 | 91.2% (active) |
| O=C(O)CN1C(=O)C2C3CC(C2C1=O)C1C(c2ccccc2)c2sc(=O)[nH]c2SC31 (stereo not drawn) | 59.3% (active) |
| Clc1ccc(OCCSCc2nc3ccccc3[nH]2)cc1 | 22.6% |
| Cc1ccc(NC(=O)O/N=C/c2ccc(Br)cc2)cc1 | 15.5% |
| CC(=O)NC(Cc1c[nH]c2ccccc12)C(=O)OCC(=O)N1CCN(S(=O)(=O)c2ccc(Cl)cc2)CC1 (stereo not drawn) | 84.9% (active) |
| Cc1ccc(CSc2nnc(NC(=O)C3COc4ccccc4O3)s2)cc1 (stereo not drawn) | 21.4% |
| CCc1ccc(-c2cc(C(=O)Nn3cnnc3)c3ccccc3n2)cc1 | 30.2% (active) |
| Oc1ccc(C23CC4CC(CC(C4)C2)C3)cc1O | 33.2% (active) |
| C[C@@H]1COC(=O)[C@H](Cc2ccc(F)cc2)C/C=C\C[C@@H](CC(=O)NCCO)C(=O)N1 | 22.3% |
| O=C(O)c1ccn2c(C(=O)c3ccccc3)c(-c3ccccc3)cc2c1 | 27.1% (active) |
| Cc1ccc(O)c(N=Cc2cc(Cc3ccccc3)cc([N+](=O)[O-])c2O)c1 | 20.2% |

| SMILES | inhibition |
| --- | --- |
| CN(C)c1ccsc1C(=O)NNS(=O)(=O)c1ccc(Cl)cc1 | 17.9% |
| CCn1c(SCC(=O)N(C)C)nc2cc(S(=O)(=O)N3CCOCC3)ccc21 | 4.4% |
| CCC1=NN2C(=N)/C(=C\c3cccn3-c3ccc(Cl)cc3)C(=O)N=C2S1 | 36.4% (active) |
| Cc1ccc(S(=O)(=O)Nc2ccc(Cl)cc2C(=O)c2ccc(F)cc2)cc1 | 27.2% (active) |
| O=C(NNS(=O)(=O)c1ccc(Cl)cc1)c1cc(-c2ccccc2)nc2ccccc12 | 54.4% (active) |
| Cc1ccc(S(=O)(=O)N2[C@@H](c3ccc(Cl)cc3)C(C(=O)O)=CC[C@H]2c2ccc(C(C)C)cc2)cc1 | 95.9% (active) |
| O=C(/C=C/c1ccccc1)CC(O)(c1ccccc1)C(F)(F)F (stereo not drawn) | 38.1% (active) |
| N#Cc1c(NC(=O)C2CC=CCC2C(=O)O)sc2c1CCCCCC2 (stereo not drawn) | 41.1% (active) |
| COc1ccccc1NC(=S)NCCc1ccc(Cl)cc1 | 25.7% (active) |
| CC1CCN(S(=O)(=O)c2ccc(NC(=O)CN3CCOCC3)cc2)CC1 | 20.2% |
| CC1CCN(S(=O)(=O)c2ccc(NC(=O)CN3CCCCCC3)cc2)CC1 | 20.4% |
| O=C(COC(=O)C12CC3CC(CC(Br)(C3)C1)C2)Nc1cccnc1Cl | 36.7% (active) |
| O=C(O)c1[nH]c2ccccc2c1C(c1c(F)cccc1Cl)c1c(C(=O)O)[nH]c2ccccc12 | 33.3% (active) |
| Cc1ccc(S(=O)(=O)N2[C@@H](c3ccc(Br)cc3)C(C(=O)O)=CC[C@H]2c2ccc3c(c2)OCO3)cc1 | 59.1% (active) |
| NC(=S)N=Nc1c(O)n(CCCl)c2ccc(Br)cc12 | 30.4% (active) |
| O=C(CCc1ccccc1)c1c(O)cc(O)cc1O | 26.6% (active) |
| CC(C)(C)[C@H]1COC(=O)[C@@H](Cc2ccc(F)cc2)CC/C=C/C[C@@H](CC(=O)N[C@H](CO)Cc2ccccc2)C(=O)N1 | 26.6% (active) |
| O=C(O)CC1c2ccccc2CCN1S(=O)(=O)c1ccc(F)cc1 (stereo not drawn) | 19.8% |
| O=C(COC(=O)C12CC3CC(CC(Br)(C3)C1)C2)Nc1c(F)cccc1F | 35.8% (active) |
| CCCCCCCCCCS(=O)(=O)N/N=C/c1ccc([N+](=O)[O-])cc1 | 20.3% |
| O=C1C(c2ccccc2)NC(=S)N1C1CCCCC1 (stereo not drawn) | 20.2% |
| O=C(O)CN1C(=O)C2C3CC(C2C1=O)C1C(c2ccc(Cl)cc2)c2sc(=O)[nH]c2SC31 (stereo not drawn) | 37.1% (active) |
| O=C(Nc1sc(-c2ccccc2)cc1C(=O)O)c1ccccc1 | 28.8% (active) |
| COc1ccc([N+](=O)[O-])cc1N(CC(=O)NCCSc1ccc(C)cc1)S(C)(=O)=O | 22.5% |

| SMILES | inhibition |
| --- | --- |
| CC1CCN(S(=O)(=O)c2cccc(C(=O)N(C)C3CCS(=O)(=O)C3)c2)CC1 (stereo not drawn) | 23.7% |
| CCOC(=O)c1sc(NC(=O)CN(CC(C)C)CC(C)C)c(C(=O)OCC)c1C | 6.46% |
| O=C1NC(c2cccs2)C(C(=O)c2ccccc2)C(O)(C(F)(F)F)N1 (stereo not drawn) | 11.5% |
| O=C(Nc1ccc(N2CCOCC2)cc1)C1(c2ccc(Cl)cc2)CCC1 | 78.4% (active) |
| CC(C)C1Nc2c(O)cc(Cl)c([N+](=O)[O-])c2C2C=CCC21 (stereo not drawn) | 39.4% (active) |
| O=C(O)c1ccc(Cl)c(S(=O)(=O)N(Cc2ccccc2)c2ccc(F)cc2)c1 | 22.7% |
| O=C(COC(=O)C12CC3CC(CC(Br)(C3)C1)C2)Nc1ccc2[nH]c(=O)[nH]c2c1 | 31.2% (active) |
| O=C(CCN1C(=O)/C(=C/c2ccccc2)SC1=S)N[C@@H](CO)Cc1ccccc1 | 66.8% (active) |
| CN(Cc1ccccc1)C(=O)COC(=O)C12CC3CC(CC(Br)(C3)C1)C2 | 28.4% (active) |
| N#Cc1ccc(S(=O)(=O)N2CCc3[nH]c4ccc(F)cc4c3C2)cc1 | 31.2% (active) |
| CCOc1cc(Br)cc(C(c2c(C(=O)O)[nH]c3ccccc23)c2c(C(=O)O)[nH]c3ccccc23)c1O | 62.7% (active) |
| NC(=O)c1c(NC(=O)CN2CCN(S(=O)(=O)c3ccccc3)CC2)sc2c1CCC2 | 1.51% |
| Cc1cc(N2CCCC2=O)cc(C)c1S(=O)(=O)NCCOc1ccc(C(C)(C)C)cc1 | 33.7% (active) |
| CNC(=O)c1cc(C(=O)c2ccc(Cl)cc2)c(Br)[nH]1 | 14% |
| CC1CCN(S(=O)(=O)c2ccc(N=NC3=C(O)CC(C)(C)CC3=O)cc2)CC1 | 49.4% (active) |
| O=C(O)CCc1ccc(S(=O)(=O)Nc2cc(C(F)(F)F)ccc2N2CCCC2)cc1 | 13.5% |
| COc1ccccc1CNC(=O)COC(=O)c1ccc(C(=O)c2ccccc2)cc1 | 3.07% |
| O=[N+]([O-])c1cc(C2Nc3cccc4cccc(c34)N2)ccc1Cl | -0.07% |
| CC(C)(C)[C@H]1COC(=O)[C@@H](Cc2ccc(F)cc2)C/C=C\C[C@@H](CC(=O)N[C@@H](CO)Cc2ccccc2)C(=O)N1 | 32.7% (active) |
| CC(CCc1ccccc1)NC(=O)COC(=O)C12CC3CC(CC(Br)(C3)C1)C2 (stereo not drawn) | 38.2% (active) |
| CN(CC(=O)Nc1ccc(C#N)cc1)Cc1ccc(Cl)cc1 | 19.9% |
| CS(=O)(=O)C1=NSC2=NC(=O)/C(=C\c3cccn3-c3ccc(Cl)cc3)C(=N)N21 | 55.9% (active) |
| CC(C)(C)n1cnc2cc(NCc3ccc(Br)cc3)ccc21 | 35.2% (active) |
| COc1ccc2[nH]c(C(=O)NCCN3CCOCC3)cc2c1 | 6.21% |

| SMILES | inhibition |
| --- | --- |
| CCC(=O)Nc1cc(C)c(NC(=O)C23CC4CC(CC(C4)C2)C3)cn1 | 22.1% |
| O=C(O)c1[nH]c2ccc(Br)cc2c1CCN1C(=O)c2cccc([N+](=O)[O-])c2C1=O | 41.5% (active) |
| COc1ccc(N2CCN(C(=O)CCNC(=O)c3ccc(C(C)(C)C)cc3)CC2)cc1 | 62.3% (active) |
| O=C(COC(=O)C12CC3CC(CC(C3)C1)C2)NNC(=O)c1ccccc1 | 21.4% |
| CCc1ccc2[nH]c(O)c(N=NC3=NC(=O)CS3)c2c1 | 22.3% |
| Cc1ccc(CN2[C@@H](CC3CCCCC3)COCCS2(=O)=O)cc1 | 23.1% |
| N#Cc1c(-c2ccccc2)nc(SCc2ccc(Cl)cc2)[nH]c1=O | 40% (active) |
| Cc1noc(NS(=O)(=O)c2ccc(NC(=O)CC34CC5CC(CC(Br)(C5)C3)C4)cc2)c1C | 30.9% (active) |
| COc1cccc(/C=N/N2CCN(c3ccc(Cl)cc3)CC2)c1OC | 23.6% |
| O=C(COC(=O)C1(c2ccc(F)cc2)CCCC1)N1CCN(C(=O)c2ccco2)CC1 | 20.3% |
| O=C(O)c1[nH]c2ccccc2c1C(c1cc(Br)ccc1O)c1c(C(=O)O)[nH]c2ccccc12 | 89.5% (active) |
| Cc1noc(C)c1COc1ccccc1C(=O)NC(C)c1ccc(Cl)cc1 (stereo not drawn) | 15.7% |
| CC12CC3CC(C)(C1)CC(C(=O)N1CCN(C(=O)c4ccco4)CC1)(C3)C2 | 16.1% |
| CC1(C)Cc2ccccc2C2=C(C(=O)N3CCCCCC3)C(=O)C(=O)N21 | 64.2% (active) |
| CC1CC(C)CN(C(=O)Cc2c(C(=O)O)[nH]c3ccc(Cl)cc23)C1 (stereo not drawn) | 73.8% (active) |
| CC1=C(C(=O)OCC(Br)(Br)Br)C(c2cccc([N+](=O)[O-])c2)NC(=O)N1CCCC(=O)O (stereo not drawn) | 90.6% (active) |
| O=C(COC(=O)C12CC3CC(CC(Br)(C3)C1)C2)NNC(=O)c1ccccc1 | 46.3% (active) |
| O=C(Oc1ccc(-c2ccccc2)cc1)c1ccco1 | 23.7% |
| Cc1ccc([N+](=O)[O-])c(-c2n[nH]c(=S)n2-c2cccc(Cl)c2)c1 | 24% |
| CCn1c(SCC(N)=O)nc2c(c1=O)C1(CCCC1)Cc1ccccc1-2 | 20.1% |
| Cc1cccc(OCC(=O)NCC(=O)N/N=C/c2cc(Br)cc(Br)c2O)c1 | 19.1% |
